Results as given in PubChem BioAssay AID504725 (Broad Institute, 2011).
Entries with a potency or affinity are not part of this list.

target: KSHV LANA C-terminal domain (residues 932-1162) binding to LBS DNA (UniProt O40947); experiment: KSHV LANA DNA-binding disruption – biochemical, fluorescence polarization, cherry-picked samples, dose response (AID 504725); conditions: MBP-C-LANA / FAM-LBS DNA fluorescence polarization, percent change from plate compound-well median; series mostly up to 35 µM; activity change, negative = inhibition: at the top concentration

Activity change, negative = inhibition, inactive:
COC(=O)c1c(C)oc2ccc(N(C(C)=O)S(=O)(=O)c3ccccc3)cc12 2%
CCSc1nnc(Cc2cc(=O)[nH]c(=O)[nH]2)n1-c1ccc(F)cc1 -1.06%
CC(C)[C@H](NC(=O)c1ccccc1F)C(=O)NC1CCCCCCC1 1.06%
COc1cccc(C2CC(=O)Nc3cc4c(cc32)CCC4)c1 (centres undefined) -1.11%
COc1ccc(/C=N/NC(=O)c2ccc3nc[nH]c3c2)c(OC)c1 -4.41%
CN1CCN(C(=S)c2ccc(N(C)C)cc2)CC1 1.86%
CCN(CC(=O)NCc1cccs1)C(=O)c1ccc(S(=O)(=O)Nc2ccccc2C)cc1 1.8%
Cc1ccc(S(=O)(=O)Nc2ccc(Br)cc2C(NCC(=O)O)c2ccccc2)cc1 (centres undefined) 11.3%
O=C(CCn1c(=S)oc2ccccc21)N1CCN(c2ccc(F)cc2)CC1 1.94%
Cc1ccccc1NC(=S)NC(C)CCc1ccccc1 (centres undefined) -0.385%
CC(=O)OCCCn1c(C)[n+](C)c2cc(Cl)c(Cl)cc21 2.61%
CCOc1ccccc1N1CCN(C(=O)c2ccc3nc(N)sc3c2)CC1 1.38%
CCCc1nc(SC)[nH]c(=O)c1C -1.44%
CCN(C(=O)c1cccc(S(=O)(=O)N2CCc3ccccc32)c1)C1CCS(=O)(=O)C1 (centres undefined) -0.651%
Cc1noc(C)c1C(=O)N1CCN(c2ccc(OCc3ccccc3)cc2)CC1 -16.3%
Cc1ccc(C(CC(=O)N2CCCCC2)c2ccccc2)c(O)c1C (centres undefined) -6%
CSc1n[nH]c(=O)n1-c1cccc(Cl)c1 1.84%
CCN(CCCNC(=O)Cn1cc2c(n1)CCCC2)c1cccc(C)c1 1.47%
NC(=O)C1=NOC(CNc2ncc(C(F)(F)F)cc2Cl)C1 (centres undefined) -1.77%
